High-throughput results as filed in PubChem BioAssay.
HT1080NT lethal = qHTS for induction of synthetic lethality in tumor cells producing 2HG: qHTS for the HT-1080-NT fibrosarcoma cell line; HT-1080-NT fibrosarcoma viability, CellTiter-Glo ATP luminescence, 48 h; Potency, µM (titrated, usually from 46.1 µM), for the others: top-dose activity, negative = less viability, actives largely listed as cytotoxic; 360,000 tested, 1.6% active;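 also: NT is the 2HG producing partner of a matched IDH1 knockdown line; 0% = DMSO-treated cells and -100% = media-only wells without cells; nearly all actives have a fitted effect of over 55% in size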
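Fibrosarcoma NT cells, 750 per well in 5% FBS RPMI, were exposed to compound for 48 hours. Viability: CellTiter-Glo luminescence.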
KB-3-1 tox = qHTS assay for MDR1-selective chemotherapeutics: Primary screen using the parental adenocarcinoma cell KB-3-1. 400,000 tested, 1.4% active. Potency, µM (series often up to 46.1 µM), usual class: cytotoxic. KB-3-1 viability, CellTiter-Glo ATP luminescence, 72 h; also: nearly all actives have a fitted effect of over 60% in size
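KB-3-1 cells, DMEM (no phenol red) + 10% FBS; compound by pin transfer, 72 h, 37 °C. Readout: CellTiter-Glo luminescence after 10 min. Data normalized, curve-fitted.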
HT1080 IDH1KD tx = qHTS for induction of synthetic lethality in tumor cells producing 2HG: qHTS for the HT-1080-IDH1KD cell line. HT-1080 IDH1 knockdown viability, ATP luminescence, 48 h. Potency, µM (highest dose often 46.1 µM), for inactives: top-dose activity, negative = toxicity, actives largely listed as cytotoxic. 360,000 tested, 2% active. AID 686971, 2013;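 also: 0% = DMSO wells and -100% = cell-free medium wells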
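% activity derives from luminescence (CellTiter-Glo), normalised to DMSO and no-cell wells. HT-1080-IDH1KD cells, 750/well, had 48 h compound exposure at 37 °C.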
KB-V1 cytotox = qHTS assay for MDR1-selective chemotherapeutics: Primary screen using the drug-selected MDR subline cells KB-V1. KB-V1 MDR cells viability, CellTiter-Glo, 72 h. Potency, µM (top dose mostly 46.1 µM), most hits filed as cytotoxic. 400,000 tested, 3.4% active. AID 1347076, 2019; also: nearly all actives have a fitted effect of over 60% in size
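Potencies derive from concentration-effect curves fitted to normalized luminescence (CellTiter-Glo) of KB-V1 cells treated for 72 h at 37 degrees C in phenol-red-free DMEM containing 10% FBS.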
* hit, by the source's call; i = inactive; u = inconclusive; x = not tested or not shown; [ ] = dose if it differs, or a comment. Rows were chosen to be rich in hits. Some 5.7% of all compounds tested hit in one or more screens of this group. Calls follow the shape of the dose curve; as a rule, active = well fitted curve in the direction sought with a large enough effect; inconclusive = small, poorly fitted or top-dose-only effect, or another doubt; inactive = no such curve, though single readings can be large; an effect the other way counts as inactive or inconclusive. Unless noted, % is scaled to controls: 0 for no effect and ±100 for the full control effect; potency is read from the fitted curve at half-maximal effect.

SMILES	HT1080NT lethal	KB-3-1 tox	HT1080 IDH1KD tx	KB-V1 cytotox
COc1ccc(C(C)=O)cc1CSc1nnc(C)n1-c1ccccc1	0%	i	-2%	21µM*
Cc1ccccc1/C=N/NC(=O)Cc1ccc(Cl)cc1	-17%	i	-13%	i
CCCCNC(=O)c1cc(-c2ccc(OC)cc2)nc2n[nH]c(-c3cccc([N+](=O)[O-])c3)c12	x	i	x	i
CCc1ccccc1NC(=O)C(=O)NCCc1sc(-c2cccc(F)c2)nc1C	x	i	x	i
Cc1cccc(N2CCN(C(=O)c3csc4ccccc34)CC2C)c1 (stereo not drawn)	-16%	u	-17%	15µM*
O=C1S/C(=C\c2ccc(N3CCOCC3)o2)C(=O)N1Cc1c(F)cccc1Cl	u	i	3.5µM*	i
Cc1ccc(NC(=O)c2ccc(-n3nncc3-c3ccccc3)cc2)cc1	x	i	x	i
CC(C)OC(=O)CSc1nnc(-c2cccnc2)n1Cc1ccccc1	3%	i	-1%	21µM*
CCOC(=O)c1ccccc1NC(=O)Cn1ncc2c([nH]c3ccccc32)c1=O	x	i	x	i
CCCCCCCCCCCCCC[N+](C)(C)Cc1ccccc1	x	18µM*	x	i
Cc1ccc2[nH]c3c(c2c1)CCCC3C(N)=O (stereo not drawn)	-3%	i	-1%	i
O=C(CSc1nc2ccccc2[nH]1)N1CCN(c2ccccc2)CC1	5%	i	5%	16µM*
NCCCNc1ncnc2ccc(-c3ccc4c(c3)OCO4)cc12	x	u	x	i
CN(C)Cc1ccc(-c2nc3cccc4c3n2CCNC4=O)cc1	x	18µM*	x	i
Cc1csc(NC(=O)Cc2coc3cc(C)c(C(C)C)cc23)n1	u	u	23µM*	u
COc1cc(-c2noc(C3CC(=O)N(c4cc(C)ccc4C)C3)n2)cc(OC)c1OC (stereo not drawn)	x	i	x	i
N#C/C(=C\Nc1ccccc1O)c1nc2ccccc2o1	u	i	u	21µM*
CC(C)(C)C1CCC(=O)N(CCSc2ccccc2)CC1 (stereo not drawn)	-5%	i	-5%	u
COc1cc(C(=O)O/N=C2/C=C(C)C(=O)C=C2C)cc(OC)c1OC	6%	i	21%	i
O=C(NCc1ccccc1)c1ccc(CS(=O)(=O)Cc2ccccc2F)o1	16%	i	12%	16µM*
COc1ccc(N2CC(NC(=O)c3cccs3)CC2=O)cc1OC (stereo not drawn)	x	i	x	i
Brc1ccc2ncnc(NCc3ccccc3)c2c1	u	12µM*	0%[9.24 µM]	u
Cc1ccc(-c2cc(C(=O)NCc3ccco3)no2)cc1	21%	i	-3%	i
Cc1cccnc1NC(=O)CSc1ncnc2sc(C)c(C)c12	-3%	i	7%	15µM*
CCOc1ccc(Br)cc1C1=NN(C(C)=O)C(c2ccc([N+](=O)[O-])s2)O1 (stereo not drawn)	23µM*	u	u	i
SMILES	HT1080NT lethal	KB-3-1 tox	HT1080 IDH1KD tx	KB-V1 cytotox
CN(C)c1ccc(Sc2ccc3nc(N)nc(N)c3c2)cc1	2.3µM*	8.2µM*	1.6µM*	8.2µM*
CCOC(=O)N1CCN(C(=O)c2ccc(Cn3c(=S)[nH]c4ccc(Br)cc4c3=O)cc2)CC1	-4%	u	11%	i
Cc1ccc(-n2ncc3c(NCCCn4ccnc4)ncnc32)cc1	x	i	x	i
Cc1ccc(-n2cc3c(-c4cccc(Br)c4)nnc(C)c3n2)cc1	2%	u	-2%	16µM*
CCc1ccccc1NC(=O)Cn1nnc(C(=O)NCc2ccco2)c1N	x	8.2µM*	x	u
COc1cc(-c2ccc3ncnc(NCc4nc(C)cs4)c3c2)cc(OC)c1OC	x	i	x	i
COc1ccc(COc2cc(-c3cccc(OC)c3)nc3ccc(N)cc23)cc1	0.82µM*	u	2.1µM*	5.8µM*
O=C1CCCC2=C1C(c1ccsc1)CC(=O)N2c1ccccc1 (stereo not drawn)	-14%	i	9%	13µM*
CC(=O)OC1(C(C)=O)CCC2C3CC(C(F)(F)F)C4=CC(=O)CCC4(C)C3CCC21C (stereo not drawn)	18µM*	i	21µM*	i
CC1(C)N=C(N)N=C(N)N1c1ccc(OCCCOc2ccccc2)c(Cl)c1	u	u	2.1µM*	i
O=C(NNS(=O)(=O)c1ccc(Cl)cc1)c1cnn(-c2ccccc2)c1-n1cccc1	5%	i	1%	i
Cc1cc2n(n1)CCCN2C(=O)Nc1ccc(Cl)cc1	x	i	x	i
O=C1CC(c2nc(-c3ccc(Cl)cc3)no2)CN1c1ccc2c(c1)OCCO2 (stereo not drawn)	x	i	x	i
CCC(Sc1nnc2c(n1)[nH]c1ccccc12)C(=O)Nc1ccccc1OC (stereo not drawn)	x	i	x	u
COc1ccc(-c2nc(N=Nc3ccc(O)cc3)n[nH]2)cc1	7%	i	-9%	i
O=C(NCc1ccccc1)c1noc2c1CCCCC2	u	i	u	21µM*
O=C1CN(C(=O)c2ccc(Cl)c(S(=O)(=O)N3CCc4ccccc43)c2)c2ccccc2N1	7.3µM*	u	u	u
CC(C)C1C(=O)N(Cc2cn(CCC3OCCCO3)nn2)CCS(=O)(=O)N1Cc1ccc(-c2cccc(CO)c2)cc1 (stereo not drawn)	3%	i	4%	i
CC(C)(C)c1cc(CCC(=O)NNC(=S)NC(=O)c2ccccc2)cc(C(C)(C)C)c1O	15µM*	u	u	u
Cc1cccn2c(=O)c3cc(C(=O)NCCN4CCOCC4)c(=N)n(Cc4ccc(F)cc4)c3nc12	-22%	16µM*	u	u
CCCCCCn1c(=O)c(-c2ccccc2)c(O)c2ccccc21	-13%	i	-6%	i
COc1ccc(CC(=O)Nc2cccc(-c3nnc(-c4ccccc4)o3)c2)cc1OC	u	u	-21%	u
Cc1ccc2c(c1)-c1c(cnc3cc(-c4ccc(Cl)cc4)nn13)CO2	x	i	x	u
Cc1ccc(S(=O)(=O)NCc2ccc(C(=O)N3CCN(c4ccccc4)CC3)cc2)cc1	-12%	i	u	i
C=CCn1c(SCC(=O)NC)nc2sc3c(c2c1=O)CCC3	-4%	i	-1%	2.1µM*
